Data taken from PubChem BioAssay AID1035475 (Broad Institute, 2014).
Potency and affinity values are given separately. Results filed as inconclusive are left out. The source made the active and inactive calls.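 The calls were made as follows: active = fluorescent signal drops by 40% or more, counted as a hit; inconclusive = no clear call, values can overlap the other calls; inactive = the rest, including any activity in the opposite direction.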

Test: blockers of FN fibrillogenesis by fibroblasts – AH1F cells, Alexa488-FN fluorescence, cherry-picks, dose response (AID 1035475);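 also: AH1F fibroblasts incorporating labeled fibronectin into their extracellular matrix; 0% = neutral control wells and -100% = wells without labeled fibronectin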
Conditions: Alexa488-fibronectin deposition fluorescence, overnight; series mostly up to 35 µM; activity change, negative = inhibition: at the top concentration

| SMILES | activity change, negative = inhibition |
| --- | --- |
| CO[C@H]1CN(C)C(=O)c2ccc(NC(=O)c3ccc(-c4ccccc4)cc3)cc2OC[C@H](C)NC[C@@H]1C | 10.2% (inactive) |
| COc1cccc(S(=O)(=O)N2CC[C@@H]3[C@H]2c2cc(-c4ccc(C#N)cc4)ccc2N[C@@H]3CO)c1 | -9.22% (inactive) |
| Cc1ccc(S(=O)(=O)N2CC3(C)CN(S(=O)(=O)c4ccc(C)cc4)CC(C)(C2)C3=O)cc1 | 6.47% (inactive) |
| CC(C)C(=O)Nc1ccc2c(c1)C(=O)N(C)[C@@H]1CC[C@H](CC(=O)O)O[C@@H]1CO2 | 51.2% (inactive) |
| CO[C@H]1CN(C)C(=O)c2cc(NC(=O)Nc3ccc(C(F)(F)F)cc3)ccc2OC[C@H](C)NC[C@H]1C | 15.1% (inactive) |
| CO[C@@H]1CN(C)C(=O)c2cc(NC(=O)Nc3ccc(Cl)c(Cl)c3)ccc2OC[C@H](C)NC[C@H]1C | -1.63% (inactive) |
| CN1c2ccc(-c3ccccc3)cc2[C@@H]2[C@@H](CCN2C(=O)CN2CCOCC2)[C@@H]1CO | 24.1% [at 30 µM] (inactive) |
| COc1cccc(-c2ccc3c(c2)[C@H]2[C@H](CCN2S(=O)(=O)c2cccc(OC)c2)[C@H](CO)N3)c1 | 3.66% (inactive) |
| C[C@@H]1CN([C@H](C)CO)C(=O)c2cc(-c3ccccc3)cnc2O[C@H]1CN(C)Cc1ccccc1 | 24.2% (inactive) |
| CSc1ccccc1C(=O)C1CCCN(C(=O)CCc2cccnc2)C1 (configuration not stated) | 0.764% (inactive) |
| Cc1ccc(S(=O)(=O)N2CC[C@@H]3[C@@H](CO)Nc4ccc(-c5cccc(C(=O)N(C)C)c5)cc4[C@@H]32)cc1 | 15.5% (inactive) |
| CN(C)C(=O)c1ccc(-c2ccc3c(c2)[C@@H]2[C@@H](CCN2C(=O)c2ccc(F)cc2)[C@H](CO)N3C)cc1 | 38.9% (inactive) |
